Screens: PubChem BioAssay, Johns Hopkins Ion Channel Center
KCNQ2 pot = potentiators of rat KCNQ2 potassium channel; B-score at 10 µM; Potassium voltage-gated channel subfamily KQT member 2 (Rattus norvegicus), O88943; actives 0.54% (n = 310,000); CHO-K1 KCNQ2, FluxOR thallium flux fluorescence; active compounds read high;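 active means fluorescence ratio B-score at least 3 SD of library B-scores, with initial fluorescence B-score within 3 of them, cut at about 5.3 in these data; same plate scores as AID 2156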;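 further: B-score of peak minus minimum over baseline fluorescence ratio after K+ and Tl+ stimulus; positive B-score means potentiation of KCNQ2 with more thallium influx and brighter signal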
KCNQ2 inh = rat KCNQ2 potassium channel inhibitors, primary screen, cell-based, CHO-K1, FluxOR thallium flux, B-score; B-score at 10 µM; actives 1.1% (n = 310,000); AID 2156, 2009; Potassium voltage-gated channel subfamily KQT member 2 (Rattus norvegicus), O88943; 20 min; active compounds read low;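 active means fluorescence ratio B-score at most minus 3 library SDs, with starting brightness B-score within 2 library SDs, cut at about -5.5 in these data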
KCNQ2 block conf = rat KCNQ2 potassium channel inhibitors, confirmation, cell-based, thallium flux; shares compounds with KCNQ2 inh; KCNQ2-expressing cells, inhibition; active compounds read low; activity change, negative = inhibition, % at 10 µM; actives 57% (n = 1,000); AID 493025, 2011;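 further: 0% = vehicle wells and values are ratio percent relative to vehicle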
KCNQ1 spec = human KCNQ1 channel inhibition, counter-screen for KCNQ2 inhibitor project, cell-based, FluxOR thallium flux | shares compounds with KCNQ2 inh | actives 15% (n = 1,000) | KCNQ1-expressing cells, FluxOR thallium flux fluorescence; active compounds read low | activity change, negative = inhibition, % at 10 µM;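 active means activity change at least 3 SD of negative controls below their mean in both duplicate wells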;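 further: CHO cells stably transfected with KCNQ1 and depolarized by potassium stimulus; peak minus minimum fluorescence over baseline after thallium addition; 0% = vehicle negative control and -100% = blank without thallium stimulus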
Target sequence (P51787 whole entry, looked up): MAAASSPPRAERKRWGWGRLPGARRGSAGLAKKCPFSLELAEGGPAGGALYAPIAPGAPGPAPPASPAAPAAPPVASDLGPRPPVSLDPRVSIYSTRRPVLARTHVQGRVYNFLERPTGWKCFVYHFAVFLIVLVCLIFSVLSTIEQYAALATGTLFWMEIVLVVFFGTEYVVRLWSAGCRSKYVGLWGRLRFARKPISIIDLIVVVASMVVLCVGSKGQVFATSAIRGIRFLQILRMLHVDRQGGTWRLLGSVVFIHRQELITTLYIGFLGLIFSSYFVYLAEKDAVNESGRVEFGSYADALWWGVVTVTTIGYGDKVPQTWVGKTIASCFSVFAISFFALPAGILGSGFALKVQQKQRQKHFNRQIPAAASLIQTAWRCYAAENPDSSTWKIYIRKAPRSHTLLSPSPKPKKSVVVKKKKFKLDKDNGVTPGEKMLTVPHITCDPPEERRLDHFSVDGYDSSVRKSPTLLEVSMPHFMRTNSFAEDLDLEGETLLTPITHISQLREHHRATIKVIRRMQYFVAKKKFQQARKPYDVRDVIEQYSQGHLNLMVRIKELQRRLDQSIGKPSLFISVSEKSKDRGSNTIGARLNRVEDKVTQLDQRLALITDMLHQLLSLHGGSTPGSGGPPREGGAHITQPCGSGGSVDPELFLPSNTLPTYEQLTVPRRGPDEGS
CHO Tl ctr = thallium flux change in parental CHO cells, counter-screen for KCNQ2 inhibitor project; shares compounds with KCNQ2 inh; active compounds read low; activity change, % at 10 µM; actives 14% (n = 1,000); AID 493029, 2011;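 further: 0% = vehicle negative controls with stimulus buffer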
KCNQ2 inh confirm = rat KCNQ2 channel inhibitors, confirmation, cell-based, automated patch clamp, single concentration. calls only at 10 µM. AID 588531, 2011. shares compounds with KCNQ2 inh. actives 49% (n = 550). KCNQ2-expressing cells, automated patch clamp current
* = called active by the depositor; i = inactive; · = no result shown; + = active, no number. Hits are enriched below; roughly 1.6% of the tested compounds scored in any of these assays. Unless noted, how the calls were made is not given here.

SMILES	KCNQ2 pot	KCNQ2 inh	KCNQ2 block conf	KCNQ1 spec	CHO Tl ctr	others
CCOC(=O)c1cc(NC(=O)OC)c(C)nc1C	0.63	i	·	·	·
CC(C)OC(=O)CSc1nnc(CNc2cccc(Cl)c2)n1C	0.01	i	·	·	·
COc1cc(NC(=O)c2csc(-c3ccncc3)n2)cc(C(=O)Nc2cccc(C(F)(F)F)c2)c1	-6.9	-6.9*	-20%*	i	i	KCNQ2 inh confirm=i
O=[N+]([O-])c1cc(Cl)ccc1NCCNS(=O)(=O)c1ccccc1	·	i	·	·	·
O=C(NCCCn1ccnc1)c1cc(S(=O)(=O)N2CCOCC2)c(Cl)cc1Cl	0.75	i	·	·	·
COc1ccc(NC(=O)N/C=C/c2ccco2)cc1	0.31	i	·	·	·
CC1CN(Cc2ccccc2)c2nc3c(c(=O)n(CC(=O)O)c(=O)n3C)n2C1 (centres undefined)	·	i	·	·	·
O=C(N/N=C/c1cccc(Oc2ccccc2)c1)c1cc[n+]([O-])cc1	·	i	·	·	·
CCCCN(C(=O)c1ccco1)C1CCS(=O)(=O)C1 (centres undefined)	·	i	·	·	·
CN(C)S(=O)(=O)c1ccc(N2CCCC2)c(C(=O)NNC(=O)COc2ccccc2F)c1	-8.3	-8.3*	-22%*	i	i	KCNQ2 inh confirm=+
CN(CC1CCN(CCc2cccc(C(F)(F)F)c2)CC1)C(=O)c1ccc(F)cc1	·	i	·	·	·
N#Cc1nc(COc2ccc(Cl)cc2)oc1N1CCN(Cc2ccccc2)CC1	-6.9	-6.9*	-24%*	i	i	KCNQ2 inh confirm=i
Cc1ccc2c(c1)C(c1ccncc1)=NNC(c1ccccc1)=N2	·	i	·	·	·
Cc1cc(C)nc(NC(=O)c2cc(-c3ccc4c(c3)OCO4)nc3ccccc23)c1	-7.7	-7.7*	-32%*	i	i	KCNQ2 inh confirm=+
C1=Nc2ccccc2CN1c1ccccc1	·	i	·	·	·
COc1ccc(C(=O)NCC(c2ccco2)N2CCc3ccccc32)c(OC)c1 (centres undefined)	-8	-8*	-31%*	i	i	KCNQ2 inh confirm=+
O=C(NC1CCN(Cc2ccccc2)CC1)c1cccc(OC(F)F)c1	0.15	i	·	·	·
Cc1ccc2nc(N3CCN(S(=O)(=O)c4ccc(C)c(Cl)c4)CC3)c(C#N)cc2c1	·	i	·	·	·
COc1cccc(CN2CCN(C(=O)c3cc(-c4ccccn4)nc4ccc(Cl)cc34)CC2)c1	·	i	·	·	·
CCCCOc1ccc(C(=O)N/C(=C\c2ccc([N+](=O)[O-])cc2)C(=O)OCc2ccco2)cc1	·	i	·	·	·
CCOc1ccc(N2C(=O)C3=C(C(c4ccc(Cl)cc4)=NCCN3)C2c2cccnc2)cc1 (centres undefined)	·	i	·	·	·
O=c1c2ccccc2nc(SCc2ccccc2)n1Cc1ccco1	0.28	i	·	·	·
Cc1occc1C(=O)NC(C)c1ccc2c(c1)OCO2 (centres undefined)	·	i	·	·	·
O=C(CSc1nnc(COc2ccc(Cl)cc2)o1)N1c2ccccc2CCc2ccccc21	-9.4	-9.4*	·	·	·
O=C(C1=C(O)C(=O)N(CCCn2ccnc2)C1c1cccc(Br)c1)c1ccco1 (centres undefined)	0.03	i	·	·	·
SMILES	KCNQ2 pot	KCNQ2 inh	KCNQ2 block conf	KCNQ1 spec	CHO Tl ctr	others
O=C(/C=C/c1ccc(-c2ccccc2[N+](=O)[O-])o1)c1ccc(F)cc1	·	i	·	·	·
Cc1cc(C)c2nc(N3CCC(C(=O)NCC4CCCO4)CC3)sc2c1 (centres undefined)	·	i	·	·	·
Cc1noc(C)c1CSc1nc2ccccc2c(=O)n1-c1ccc(F)cc1F	-7.3	-7.3*	-20%*	i	i	KCNQ2 inh confirm=+
COc1ccc(NC(=O)c2c3c(nc4ccccc24)CCN(Cc2ccccc2)C3)c(OC)c1	-11	-11*	i	i	i
CC(C)(C)N1CC(c2nc3ccccc3n2Cc2ccc(Cl)cc2)CC1=O (centres undefined)	-7.1	-7.1*	-27%*	i	i	KCNQ2 inh confirm=+
COC(=O)[C@H](CC(C)C)NC(=O)NC1CCCc2ccccc21 (some centres undefined)	-7.5	-7.5*	-28%*	i	i	KCNQ2 inh confirm=+
CCOc1cccc2cc(C(=O)NCc3ccccc3)c(=N)oc12	·	i	·	·	·
CCOc1ccc(NC(=O)c2ccco2)cc1	1.8	i	·	·	·
C/C(=N\NC(=O)c1nnn(-c2nonc2N)c1CN(C)c1ccccc1)c1ccccc1O	·	i	·	·	·
COc1ccc([N+](=O)[O-])c(S(=O)(=O)c2ccc(Cl)cc2)n1	-9.9	-9.9*	-32%*	-28%*	-22%*	KCNQ2 inh confirm=+
Cc1ccc2cccc(Oc3ccc([N+](=O)[O-])cc3[N+](=O)[O-])c2n1	0.06	i	·	·	·
O=S(=O)(CCc1nc2ccccc2o1)c1ccc(Cl)c(Cl)c1	·	i	·	·	·
COc1cccc(CC(=O)Nc2sc3c(c2C(N)=O)CCCC3)c1	0.2	i	·	·	·
COCCNC(=O)CSc1nc2nc(C)cc(C)n2n1	0.27	i	·	·	·
O=C(/C=C/c1cccnc1)c1ccccc1O	-5.9	-5.9*	·	·	·
CSCC[C@H](NC(=O)CC(C)(C)C)c1nc2ccccc2[nH]1	·	i	·	·	·
Cc1cccc(OCC(=O)Nc2ccc3c(c2)nc(CCN2CCCCC2)n3C)c1	·	i	·	·	·
Cc1ccc(-c2cc(C(=O)NCc3cnn(C)c3C)c3cc(Br)ccc3n2)cc1	-9.2	-9.2*	-34%*	i	i	KCNQ2 inh confirm=+
O=C(c1cc(-c2cccc(Br)c2)nc2ccccc12)N1CCCC1	·	i	·	·	·
COc1ccccc1N1CCN(C(=O)C(Cc2ccccc2)NC(=O)C2CCCCC2)CC1 (centres undefined)	-7.4	-7.4*	-33%*	i	i	KCNQ2 inh confirm=+
Cc1cc(Oc2ccccc2)nc(SCC(=O)Nc2ccccc2)n1	·	i	·	·	·
CC1(C)Cc2c(C#N)c(NCC3CCCO3)nc(-c3ccco3)c2CO1 (centres undefined)	·	i	·	·	·
COc1cc(C(=O)OC2CCOC2=O)cc(Cl)c1OC (centres undefined)	0.85	i	·	·	·
Cc1ccc(-c2cc(C(=O)N3CCC(C)CC3)c3ccccc3n2)cc1	-8.3	-8.3*	-29%*	i	i	KCNQ2 inh confirm=i
Cc1ccc(NS(=O)(=O)c2ccc(C(=O)NCCCN3CCCC3=O)cc2)cc1	0.16	i	·	·	·
O=C(OCc1ccc(COC(=O)c2cccnc2Cl)cc1)c1cccnc1Cl	0.11	i	·	·	·
COc1ccc(CCC(=O)NCc2ccc3c(c2)OCO3)cc1	3	i	·	·	·
C=CCNC(=O)c1c2c(nc3ccccc13)-c1ccccc1CC2	-7.6	-7.6*	i	i	i
COc1ccc(N(C(=O)/C=C/C(=O)Nc2cc(C)on2)C(C(=O)NC2CCCC2)c2ccccc2C)cc1 (centres undefined)	1.1	i	·	·	·
CN(C)c1ccc(CNc2nc3ccccc3s2)cc1	1.1	i	·	·	·
